This is a sample that favours compounds with a hit; in the whole collection about 10% have one here.
HPGD inh: blocks human HPGD enzyme activity. P15428. purified HPGD, NADH fluorescence kinetic, PGE2 substrate. Potency, µM, actives largely listed as inhibitors. hit rate 4.3% among 150,000. AID 894
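20 nM HPGD preincubated 15 min at room temperature with compound in 50 mM Tris-HCl pH 8, 0.01% Tween 20. Started with 1 mM NAD+ and 30 uM prostaglandin E2; NADH fluorescence (360/450 nm) read 5 times over 30-s intervals, last minus first.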
LMNA splice mod: changes lamin A minigene splicing in HeLa cells. HeLa LMNA splicing GFP/RFP minigene ratio, 48 h. Potency, µM (top dose mostly 46.1 µM), actives largely listed as inhibitors. hit rate 0.01% among 200,000; active means well fitted inhibition curve with a large enough effect in the signal ratio, with a control signal flat, not every such curve was filed as active; inconclusive means small, poorly fitted or top-dose-only effect, or effect the other way, or a change in a side signal; the % refers to the signal ratio
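Read-out is the ratio of GFP to DsRed2 object intensity, acquired by 488 nm laser-scanning cytometry on HeLa lamin A-EGFP minigene reporter cells. Compound incubation 48 hrs at 37 °C in Opti-MEM with 2% FBS; DMSO 0.5% final.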
ALDH1A1 inh: ALDH1A1 (human) enzyme inhibition; Purified ALDH1A1, NADH fluorescence, propionaldehyde substrate; hit rate 7.3% among 220,000; Potency, µM (titrated, usually from 75.3 µM), hits mostly inhibitors; AID 1030; P00352
PNC assembly inh: inhibitors of perinucleolar compartment assembly. activity change (PNC), negative = inhibition, % at 10 µM. PC3M PTB-GFP, PNC prevalence imaging, 16 h; stronger effect = lower value. hit rate 3.1% among 140,000;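 active means readout at or below -70, meaning at least 70% loss of cells showing the perinucleolar compartment, a nuclear body marking cancer cells; inconclusive means readout between -30 and a set limit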
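Compounds are pinned in duplicate onto adhered PC3M cells stably expressing GFP-tagged PTB and incubated 16 h at 37 C. Cells are then fixed, nuclei stained with Hoechst, and PNC-positive cells counted.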
12-hLO inh: blocks human 12-lipoxygenase activity; purified 12-hLO, xylenol orange hydroperoxide absorbance; Potency, µM (doses to about 57.1 µM), hits mostly inhibitors; hit rate 0.12% among 150,000; AID 1452; P18054; active means well fitted inhibition curve with a large enough effect; inconclusive means small, poorly fitted or top-dose-only effect; further: nearly all actives have a fitted effect of over 55% in size
Target sequence (P18054 whole entry, looked up): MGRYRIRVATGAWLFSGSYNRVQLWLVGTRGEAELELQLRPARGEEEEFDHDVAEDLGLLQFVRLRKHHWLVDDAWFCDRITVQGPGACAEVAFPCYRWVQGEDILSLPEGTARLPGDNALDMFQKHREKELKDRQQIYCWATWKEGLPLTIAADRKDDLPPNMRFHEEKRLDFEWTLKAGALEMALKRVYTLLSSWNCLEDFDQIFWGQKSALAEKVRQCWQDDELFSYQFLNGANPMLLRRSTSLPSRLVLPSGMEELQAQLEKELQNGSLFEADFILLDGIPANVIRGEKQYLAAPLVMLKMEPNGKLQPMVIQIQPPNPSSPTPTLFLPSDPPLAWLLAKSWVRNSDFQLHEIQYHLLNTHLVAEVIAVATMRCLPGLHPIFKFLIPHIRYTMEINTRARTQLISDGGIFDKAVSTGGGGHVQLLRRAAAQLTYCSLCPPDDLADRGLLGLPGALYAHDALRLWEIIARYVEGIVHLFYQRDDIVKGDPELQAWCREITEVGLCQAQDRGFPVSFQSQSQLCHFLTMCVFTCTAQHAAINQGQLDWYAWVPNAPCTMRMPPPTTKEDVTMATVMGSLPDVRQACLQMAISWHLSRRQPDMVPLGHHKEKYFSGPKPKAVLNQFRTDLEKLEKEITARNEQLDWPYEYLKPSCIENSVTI
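Purified human 12hLO (150 nM final) was preincubated with compounds for 15 min at room temperature in 25 mM Hepes pH 7.0, 0.01% Triton X-100, then reacted with 40 uM arachidonic acid for 30 min. Hydroperoxide was detected with ferrous iron/xylenol orange.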
Each line names hits and unclear results; the compound was inactive in the other large screens. Unless noted, the call rests on the fitted dose curve; in most records, active means well fitted inhibition curve with a large enough effect (not every such curve was filed as active); inconclusive means small, poorly fitted or top-dose-only effect, or another doubt; inactive means no such curve, though single readings can be large or run the other way.

COc1ccc(-n2cccc2/C=C/[N+](=O)[O-])cc1	HPGD inh 35.5µM, LMNA splice mod inconclusive, ALDH1A1 inh inconclusive
Cc1cc(C(=O)NCCC2=CCCCC2)ccc1[N+](=O)[O-]	ALDH1A1 inh 25.1µM (no result: HPGD inh, LMNA splice mod, PNC assembly inh, 12-hLO inh)
CSc1ccccc1C(=O)N1CCc2ccccc2C1	none (no result: HPGD inh, PNC assembly inh, 12-hLO inh)
Cc1ccc(NC(=O)CSc2nccn2-c2ccccc2)cc1	none (no result: HPGD inh, ALDH1A1 inh, PNC assembly inh, 12-hLO inh)
Cc1ccc(Cl)cc1N1CCN(C(=O)C2CCN(c3nnc(-n4cccc4)s3)CC2)CC1	LMNA splice mod inconclusive, PNC assembly inh inconclusive
CC(=O)Oc1ccc2c(=O)c(-c3nc4ccccc4s3)coc2c1	none (no result: HPGD inh, PNC assembly inh, 12-hLO inh)
CS(=O)(=O)N1CCC2(CCCN(C(c3ccccc3)c3ccccc3)C2)CC1	none (no result: LMNA splice mod, PNC assembly inh)
CCOC(=O)COc1ccccc1/C=C\[N+](=O)[O-]	HPGD inh 15.8µM, LMNA splice mod inconclusive, ALDH1A1 inh 4.47µM, PNC assembly inh inconclusive
Cc1ccc(C(=O)NC(=S)NNC(=O)CC#N)cc1	none (no result: HPGD inh, PNC assembly inh, 12-hLO inh)
O=S(=O)(CCN(CCS(=O)(=O)C(F)(F)F)CC1CCCO1)C(F)(F)F (configuration not stated)	ALDH1A1 inh 7.08µM
COc1cc(OC)c([C@@H]2O[C@H](CO)[C@@H](O)[C@H](O)[C@H]2O)c(OC)c1	none (no result: LMNA splice mod, PNC assembly inh, 12-hLO inh)
CC(C)c1ccc(C2CC(=O)N3CN(C)CSC3=C2C#N)cc1 (configuration not stated)	HPGD inh 14µM, ALDH1A1 inh 3.5µM
Cc1ccc(C(=O)O/N=C2\CC3CCC2(C)C3(C)C)cc1 (configuration not stated)	ALDH1A1 inh 13µM, PNC assembly inh inconclusive
COc1ccc(/C=N/N2CCOCC2)cc1O	PNC assembly inh -81
CC(=C1C(=O)c2ccccc2C1=O)N1CCN(Cc2ccccc2)CC1	ALDH1A1 inh 10µM, PNC assembly inh inconclusive
CC(=O)C1CCN(Cc2ccccc2)CC1	none
Cc1cccc(C(=O)NC(=S)N2CCc3ccccc3C2)c1	LMNA splice mod inconclusive, ALDH1A1 inh inconclusive, PNC assembly inh -81.9
O=c1cc(-c2ccccc2O)oc2cc(O)ccc12	HPGD inh inconclusive (no result: PNC assembly inh)
Cc1occc(=O)c1OC(=O)Nc1ccc(Cl)c(Cl)c1	LMNA splice mod inconclusive, PNC assembly inh -113.4
Cc1ccc(S(=O)(=O)N2CCOCC2)cc1C(=O)c1nccn1C	ALDH1A1 inh 19µM (no result: HPGD inh, PNC assembly inh, 12-hLO inh)
COc1ccc(-c2[nH]ncc2CN(Cc2nccn2C)C(C)C)c(F)c1	ALDH1A1 inh 22µM (no result: HPGD inh, LMNA splice mod, PNC assembly inh, 12-hLO inh)
Cn1c(C(=O)N2CCN(C(=O)c3ccco3)CC2)cc2c(=O)n(C)c3ccccc3c21	ALDH1A1 inh 20µM
COc1ccccc1N1CCN(/N=C/c2cc(OC)c(O)c(OC)c2)CC1	HPGD inh inconclusive, ALDH1A1 inh 16µM
CC(=O)Nc1ccc(S(=O)(=O)NC2=C(N3CCN(c4ccc(F)cc4)CC3)C(=O)c3ccccc3C2=O)cc1	LMNA splice mod 11µM, ALDH1A1 inh 7.1µM
Cc1ccc(OCCCCNC(C)(C)C)c([N+](=O)[O-])c1	ALDH1A1 inh 13µM
O=C(COc1ccccc1O)Nc1ccccc1Cl	HPGD inh 17.8µM, LMNA splice mod inconclusive, ALDH1A1 inh inconclusive, PNC assembly inh inconclusive
CC(C)C(NC(=O)CSc1ccc(Cl)cc1)C(C)C	HPGD inh 12.6µM, PNC assembly inh -82.8
CCOC(=O)C1CCN(S(=O)(=O)c2ccc(OCC(=O)OC)cc2)CC1	PNC assembly inh inconclusive
Cc1ccc(S(=O)(=O)c2nc(C)oc2N2CCOCC2)cc1	none (no result: HPGD inh, PNC assembly inh, 12-hLO inh)
COC(=O)[C@@]1(Cc2ccccc2)[C@H]2c3cc(C(=O)N4CCCC4)n(Cc4ccc(S(C)(=O)=O)cc4)c3C[C@H]2CN1C(=O)c1ccccc1	none (no result: LMNA splice mod, PNC assembly inh)
COC1=C(OC)C(=O)C(C/C=C(\C)CC/C=C(\C)CC/C=C(\C)CC/C=C(\C)CC/C=C(\C)CC/C=C(\C)CC/C=C(\C)CC/C=C(\C)CC/C=C(\C)CCC=C(C)C)=C(C)C1=O	LMNA splice mod inconclusive (no result: PNC assembly inh)
CCCC(O)(CCC)C(=O)NN(C(=O)CCl)c1ccccc1	LMNA splice mod inconclusive, ALDH1A1 inh 25µM, PNC assembly inh inconclusive
C/C=C/c1ccc(OCC(=O)O)c(OC)c1	none (no result: HPGD inh, PNC assembly inh, 12-hLO inh)
O=C(CSCc1c(F)cccc1Cl)Nc1ccccc1C(=O)N1CCOCC1	none (no result: HPGD inh, PNC assembly inh, 12-hLO inh)
CCSc1nc2[nH]ncc2c(=O)[nH]1	PNC assembly inh -87
COc1cc2c(cc1OC)C(c1cc3cc4c(cc3[nH]c1=O)OCO4)N(C(=O)C1CC1)CC2 (configuration not stated)	HPGD inh inconclusive, LMNA splice mod inconclusive, ALDH1A1 inh inconclusive, PNC assembly inh -100
CCN(CC)c1ccc(/C=N/N2CCOCC2)cc1	ALDH1A1 inh 22µM
Oc1ccc(Cn2ccnc2)c2cccnc12	LMNA splice mod inconclusive (no result: HPGD inh, PNC assembly inh, 12-hLO inh)
COc1cc(CN2CCN(Cc3ccc([N+](=O)[O-])cc3)CC2)c([N+](=O)[O-])cc1OC	ALDH1A1 inh 35µM (no result: HPGD inh, LMNA splice mod, PNC assembly inh, 12-hLO inh)
COc1cccc(CNC(=O)Nc2cc(C(=O)NCc3cccc(F)c3)ccc2N2CCCC2)c1	none (no result: HPGD inh, ALDH1A1 inh, PNC assembly inh, 12-hLO inh)
CCOc1ccc(CNC(=O)c2ccc(NC(=O)N3CCCCc4ccccc43)cc2)cc1OC	none (no result: HPGD inh, ALDH1A1 inh, PNC assembly inh, 12-hLO inh)
C1CCN2C[C@H]3C[C@H](CN4CCCCC34)C2C1 (some centres not stated)	none (no result: LMNA splice mod, PNC assembly inh)
CC(=O)C1=C(C)N(Cc2ccco2)C(=O)N[C@@H]1c1ccccc1	none (no result: LMNA splice mod, PNC assembly inh, 12-hLO inh)
COc1ccccc1NC(=O)NC1(C(=O)N2CCCCCC2)CCCCC1	ALDH1A1 inh 7.1µM
Cc1ccc(C)c(NC(=O)CN(Cc2ccccc2)S(=O)(=O)c2ccc3nc(C)sc3c2)c1	none (no result: HPGD inh, ALDH1A1 inh, PNC assembly inh, 12-hLO inh)
OC(C#CCN1CCCC1)c1ccccc1 (configuration not stated)	ALDH1A1 inh inconclusive, PNC assembly inh -87
O=S(=O)(c1ccccc1)N1CCC[C@@]2(CCN(c3ccccc3)C2)C1	ALDH1A1 inh inconclusive (no result: LMNA splice mod, PNC assembly inh)
Cn1c(SCc2nnc(-c3ccccc3Br)o2)nc2sc3c(c2c1=O)CCC3	HPGD inh 8.9µM, LMNA splice mod inconclusive
CCc1ccc(CCC(=O)Nc2ncc(Cc3ccccc3Cl)s2)o1	LMNA splice mod inconclusive, ALDH1A1 inh inconclusive, PNC assembly inh -91.0
Cc1ccc(-n2c(N)c(-c3nc4ccccc4n3C)sc2=S)cc1	HPGD inh 6.31µM, ALDH1A1 inh 3.55µM, PNC assembly inh inconclusive
Cc1ccc(C)c(NC(=O)N2CCN(C(=O)c3nsc4ccccc34)CC2)c1	none (no result: HPGD inh, ALDH1A1 inh, PNC assembly inh, 12-hLO inh)
Cc1ccc(S(=O)(=O)NC2=C(N3CCN(Cc4ccccc4)CC3)C(=O)c3ccccc3C2=O)cc1	none
Cc1c(C(N)=O)sc(N)c1C(=O)OC(C)C	PNC assembly inh inconclusive
O=C(CCC1COc2ccccc2O1)NCC1COc2ccccc2O1 (configuration not stated)	PNC assembly inh -100
Cc1cccc(NCc2ccc(O)c3ncccc23)c1	LMNA splice mod inconclusive, ALDH1A1 inh 2.8µM (no result: HPGD inh, PNC assembly inh, 12-hLO inh)
Cc1ccc(-n2c(CCC(=O)O)ccc2-c2cccs2)cc1	ALDH1A1 inh inconclusive, PNC assembly inh inconclusive
